Results taken from PubChem BioAssay (EPA / NIEHS).
Calls of active or inactive are those of the source. Rule for the calls: active = hit-call score of the fitted dose curve at least 0.9, where 1 is the maximum; inactive = score below 0.9.

Read-out: Bcl-2 (BAD) gene, BAD (gene 572)
Test: LTEA_HepaRG_BAD: Life Technologies and Expression Analysis (LTEA) Assay for Bcl-2 (BAD) gene using HepaRG (AID 2283469)
Conditions: mRNA level, 48 h; actives raise or lower the signal
Protocol: LTEA_HepaRG is a cell based, multiplexed-readout assay that uses HepaRG, a human liver cell line, with measurements taken at 48 hours after chemical dosing on a 96-well plate.LTEA_HepaRG_BAD is one of 102 assay component(s) measured in the LTEA HepaRG cell culture assay. It is a marker of Cell proliferation, survival, death.Data from the assay component LTEA_HepaRG_BAD was analyzed into 1 endpoint. This assay endpoint, LTEA_HepaRG_BAD, was analyzed with bidirectional fitting relative to DMSO as the negative control and baseline of activity. Using a type of inducible reporter, measures of mRNA induction for gain or loss-of-signal activity can be used to understand regulation of transcription factor activity. To generalize the intended target to other relatable targets, this assay endpoint is annotated to the cell cycle intended target family, where the subfamily is Cell proliferation, survival, death.
A total of 1060 chemcials from the ToxCast library were tested in eight-point concentration-response experiments. Cell culture and cytotoxicity assays were conducted at Thermo Fisher Scientific's Custom Services facility (Madison, WI). A single lot of human HepaRG cells (Thermo Fisher Scientific, Frederick, MD) was used for the cell culture experiments. 96-well format collagen type I coated plates of human HepaRG cells were prepared using established methods. Briefly, cryopreserved HepaRG cells were thawed, plated at a density of approximately 100,000 cells/well in HepaRG Thaw, Plate, and General Purpose media (HPRG770, Thermo Fisher Scientific), and incubated for 48 hours. 0.5% DMSO was selected as vehicle control to balance the requisite need of DMSO in HepaRG cultures to maintain differentiation (for example, baseline metabolism, proportions of hepatocytes vs. cholangiocytes), while enabling further hepatic receptor pathway activation (for example, PXR and CAR) in response to chemical exposure. 48 hours after plating, the culture medium was replaced with HepaRG Serum-Free Incudtion Media. Cells were exposed to each test chemical in duplicate and maintained in CO2 incubators for another 48 hours. Chemical plates were thawed to room temperature and 200x concentrations of treatment groups were prepared. 8-point conentration-reponse curves were made with the highest exposure at 100 uM, followed by half-log dilutions, all in 0.5% DMSO. Each test plate contained variouse controls, induction positive controls (1mM phenobarbital), cytotoxicity positive controls ([…] aflatoxin B1), vehicle controls (0.5% DMSO), and total lysis controls (0.5% DMSO). Cell morphology images were taken using an Essen IncuCyte FLR automated microscope, with six 96-well plates imaged in about 24 minutes. Images were captured and exported and JPEG files. Spent culture media was transfered to black-well plates for the LDH assay, and remaining media was sorted at -80 C for later use. Cells were treated with RLT buffer and frozen until shipped for gene expression analysis. Total RNA was isolated from the cell suspension in 75 uL of Buffer RLT (Qiagen, Germantown, MD 20874) by Quintiles/Expression Analysis (Durham, NC) using a custom isolation procedure. Total RNA from each plate well was transferred to a preamplification plate. Fluidigm's 96.96 Dynamic ArrayTM (Fluidigm, Amsterdam, the Netherlands) technology was used for gene expression analyses by quantitative reverse transcription polymerase chain reaction (qRT-PCR, performed by Quintiles/Expression Analysis, Durham, NC)89. Standard TaqManTM Assays (Applied Biosystems/ThermoFisher Scientific, Foster City, CA) were used to assess the expression of 93 genes selected based on their selectivity and sensitivity to important hepatic receptors known to be modulated by environmental chemicals; importance in human hepatocyte functionality; and hepatotoxicity. […]

Row | SMILES | outcome | AC50
1 | CCOC(=O)C(O)(c1ccc(Cl)cc1)c1ccc(Cl)cc1 | inactive | –
2 | Clc1ccc(Cl)cc1 | inactive | –
3 | CCCCCCCCOC(=O)c1ccccc1C(=O)OCCCCCCCC | inactive | –
4 | C[C@]12CCC(=O)C=C1CC[C@@H]1[C@@H]2CC[C@]2(C)C(=O)CC[C@@H]12 | inactive | –
5 | Cc1ccccc1CO[C@@H]1C[C@@]2(C(C)C)CC[C@]1(C)O2 | inactive | –
6 | CO/C=C(/C(=O)OC)c1ccccc1COc1cccc(C(F)(F)F)n1 | inactive | –
7 | Cc1ccccc1[N+](=O)[O-] | inactive | –
8 | CCOCCOC(C)=O | inactive | –
9 | CCCCCCOC(=O)c1ccccc1C(=O)OCCCCCC | inactive | –
10 | ClC1=C(Cl)[C@]2(Cl)[C@@H]3[C@H]4C[C@H]([C@@H]5O[C@H]45)[C@@H]3[C@@]1(Cl)C2(Cl)Cl | inactive | –
11 | O=S(=O)(O)C(F)(F)C(F)(F)C(F)(F)C(F)(F)F | inactive | –
12 | Oc1ccc(Cl)cc1Cl | inactive | –
13 | c1cc2ccc3cccc4ccc(c1)c2c34 | inactive | –
14 | Oc1ccc(C(c2ccc(O)cc2)(C(F)(F)F)C(F)(F)F)cc1 | inactive | –
15 | Cc1cc(O)ccc1Cl | inactive | –
16 | CCC(C)c1cc([N+](=O)[O-])cc([N+](=O)[O-])c1O (stereo not given) | inactive | –
17 | Cc1cc2c3c(c1)C(c1ccccc1)=N[C@@H](NC(=O)c1ccncc1)C(=O)N3CC2 | inactive | –
18 | O=C(NC(=O)c1c(F)cccc1F)Nc1cc(Cl)c(OC(F)(F)C(F)F)c(Cl)c1 | inactive | –
19 | COS(=O)(=O)OC | inactive | –
20 | N#Cc1ccc(N(CC(N)=O)CC(F)(F)F)cc1C(F)(F)F | inactive | –

Row | SMILES | outcome | AC50
21 | CCCCCCCCCc1ccc(O)cc1 | inactive | –
22 | CN(C)CCO | inactive | –
23 | C=CC(=O)NCNC(=O)C=C | inactive | –
24 | Cc1cc(-c2ccc(N)c(C)c2)ccc1N | inactive | –
25 | CN(C)c1nc(=O)n(C2CCCCC2)c(=O)n1C | inactive | –
26 | Nn1cnnc1 | inactive | –
27 | ClC(Cl)=C(c1ccc(Cl)cc1)c1ccc(Cl)cc1 | inactive | –
28 | O=C(O)C(F)(F)C(F)(F)C(F)(F)C(F)(F)C(F)(F)C(F)(F)C(F)(F)C(F)(F)C(F)(F)F | inactive | –
29 | O=C(O)C(F)(F)C(F)(F)C(F)(F)C(F)(F)C(F)(F)F | inactive | –
30 | Oc1c(Cl)c(Cl)c(Cl)c(Cl)c1Cl | inactive | –
31 | Cc1ccc(O)c(C)c1 | inactive | –
32 | NS(=O)(=O)C(F)(F)C(F)(F)C(F)(F)C(F)(F)C(F)(F)C(F)(F)C(F)(F)C(F)(F)F | – | 17.6 µM (active)
33 | Nc1ccc(-c2ccc(N)cc2)cc1 | inactive | –
34 | Cc1cccc(C)c1N | inactive | –
35 | CCOP(=S)(OCC)SCSC(C)(C)C | inactive | –
36 | CC(C)(O)C(=O)Nc1ccc([N+](=O)[O-])c(C(F)(F)F)c1 | – | 0.0265 µM (active)
37 | CCSC(=O)N(CC)C1CCCCC1 | inactive | –
38 | CCNc1nc(NC(C)C)nc(SC)n1 | inactive | –
39 | O=C(NC(=O)c1cc(F)c(F)cc1Cl)Nc1cc(F)ccc1N1CCC(C(=O)O)CC1 | inactive | –
40 | CCC(C)(CC)c1cc(NC(=O)c2c(OC)cccc2OC)on1 | inactive | –
